Rab9 promoter act: Rab9 promoter activation. Potency, µM (highest dose often 9.22 µM), inactives show at the top dose activation, negative = inhibition, hits mostly activators. 2.8% of 320,000 active. AID 485297. Huh7 Rab9 promoter-luciferase reporter, luminescence, 24 h; note: % of control where 0% means no effect; nearly all actives have a fitted effect of over 60% in size
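Stable Rab9-luc Huh7, 1500 cells/well, 2 h settle; cmpd in DMSO, 24 h, 37 °C/5% CO2; luciferase reagent 10 min RT; luminescence.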
ELG1 genotoxic: induces genotoxicity in HEK293T cells with luciferase-tagged ELG1; HEK293T ELG1-luciferase reporter, luminescence, 16 h; Potency, µM (doses to about 46 µM), without a hit: top-dose activity change, positive = activation, most hits filed as activators; 1.3% of 330,000 active; note: % of control where 0% means no effect; nearly all actives have a fitted effect of over 60% in size
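DMSO vehicle served as control against compound-treated ELG1-luciferase HEK293T cells; exposure lasted 16 hr at 37 °C and 5% CO2, followed by ONE-Glo luminescence detection after 30 min.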
FLuc modulator: counter-screen for miR-21 project: firefly luciferase inhibitors or activators | purified FLuc, Km substrates, luminescence inhibition | Potency, µM (series often up to 57.5 µM), for the others: at the highest dose activity change, negative = inhibition, hits mostly inhibitors | 6.9% of 360,000 active;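 note: plate controls were vehicle for no effect and reference inhibitor for full effect; nearly all actives have a fitted effect of over 55% in size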
Target sequence (P08659 whole entry, looked up): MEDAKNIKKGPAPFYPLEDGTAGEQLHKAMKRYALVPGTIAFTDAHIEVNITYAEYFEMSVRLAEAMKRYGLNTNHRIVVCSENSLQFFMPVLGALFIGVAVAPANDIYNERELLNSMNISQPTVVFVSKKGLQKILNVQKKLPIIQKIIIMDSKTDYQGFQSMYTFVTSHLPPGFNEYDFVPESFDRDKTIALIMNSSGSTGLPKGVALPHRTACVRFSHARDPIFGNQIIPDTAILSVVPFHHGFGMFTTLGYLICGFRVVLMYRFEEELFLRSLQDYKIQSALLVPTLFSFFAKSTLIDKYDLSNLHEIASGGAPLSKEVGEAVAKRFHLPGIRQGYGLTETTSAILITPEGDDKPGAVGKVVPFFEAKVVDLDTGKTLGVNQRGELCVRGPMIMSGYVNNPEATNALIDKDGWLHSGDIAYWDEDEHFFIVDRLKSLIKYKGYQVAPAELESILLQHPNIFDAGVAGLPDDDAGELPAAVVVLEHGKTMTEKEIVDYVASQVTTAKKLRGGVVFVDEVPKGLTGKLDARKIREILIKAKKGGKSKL
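Purified P. pyralis luciferase (10nM final) with 10uM D-luciferin and 10uM ATP (Km levels) in 50mM Tris acetate pH 7.5, 10mM Mg acetate, 0.01% Tween-20, 0.05% BSA; qHTS 6-point titration, ~60 µM downward; luminescence read.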
NPC1 prom act: NPC1 promoter activation; Huh7 NPC1 promoter luciferase reporter, 24 h; Potency, µM (doses to about 9.22 µM), for inactives: at the top dose activation, most hits filed as activators; 2.4% of 320,000 active; note: % of control where 0% means no effect; nearly all actives have a fitted effect of over 60% in size
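Quantitative HTS used a cell-based reporter: Huh7 cells stably bearing the NPC1 promoter upstream of luciferase were treated with compounds for 24 h, and promoter activation was read as luminescence.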
ELG1 DNA repair: blocks ELG1-dependent DNA repair in HEK293T cells; HEK293T ELG1-luciferase reporter, luminescence, 16 h; DNA damage induced by 5-fluorouridine; Potency, µM (highest dose often 46.1 µM), for inactives: at the top dose activity change, negative = inhibition, hits mostly inhibitors; 2.3% of 330,000 active; AID 504467; note: % is set by controls: 0 for no effect and ±100 for the full control effect; nearly all actives have a fitted effect of over 55% in size
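DMSO vehicle served as the neutral condition. Each well held 2,000 cells given 5-fluorouridine plus compound; after 16 hr at 37 °C/5% CO2, ONE-Glo was added and luciferase measured 30 min later.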
SMN2 splice enh: SMN2 splice variant enhancement; Potency, µM (series often up to 46.1 µM), without a hit: top-dose activity change, positive = activation, hits mostly activators; AID 1458; 2.8% of 210,000 active; HEK293 SMN2-luciferase splicing reporter, luminescence, 30-36 h; note: % of control where 0% means no effect; nearly all actives have a fitted effect of over 55% in size
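HEK293 cells carry an SMN2 […]–luciferase reporter in which exon 7 inclusion puts luciferase in frame. Cells were plated 10-12 h before compound addition, then incubated 30-36 h at 37C. ONE-Glo luminescence was read; sodium butyrate at 4.5 mM final served as control.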
An asterisk follows results filed as active; ? = inconclusive; . = not tested or not shown; [ ] = dose if it differs, or a comment. This is a sample that favours compounds with a hit; in the whole collection about 9.2% have one here. Calls come from the whole dose curve; as a rule, active = well fitted curve in the direction sought with a large enough effect; inconclusive = small, poorly fitted or top-dose-only effect, or another doubt; inactive = no such curve, though single readings can be large; an effect the other way counts as inactive or inconclusive. Potency is the fitted concentration of half-maximal effect.

SMILES	Rab9 promoter act	ELG1 genotoxic	FLuc modulator	NPC1 prom act	ELG1 DNA repair	SMN2 splice enh
COc1ccc2nc3sc(C(=O)NCCCN4CCc5ccccc5C4)cc3cc2c1	10%	3%	19µM*	0%	3%	1%
COc1ccc(-c2cn3c(C)c(C(=O)NC(C)(C)C)sc3n2)cc1	0.63µM*	?	5.4µM*	2µM*	?	.
Cc1cc(=O)oc2cc(OCC(=O)Nc3ccccc3C(=O)O)ccc12	0%	1%	?	-3%	?	.
C=CC[C@H](CC(=O)N(CCO)Cc1ccccc1)C(=O)N[C@@H](COC(=O)[C@@H](CC=C)Cc1ccc(F)cc1)Cc1c[nH]c2ccccc12	.	-10%	.	.	21µM*	.
CSc1ccc(/C=C(\C(=O)O)c2ccc(S(=O)(=O)N3CCCC3)s2)cc1	-4%	-1%	1%	3%	?	.
c1ccc(CSc2nnc(Cc3ccccn3)o2)cc1	?	2%	?	?	?	-1%
COCCCN1CN(S(=O)(=O)c2cccs2)c2nc3ccccc3nc21	1%	4%	2%	-2%	0%	.
O=Nc1ccc(NOC(=O)c2ccc(Br)cc2)cc1	-5%	-2%	0.076µM*	3%	3%	3%
CCCCCOc1ccc(/C=C/C(=O)Nc2sc(C(C)=O)c(C)c2C(=O)OCC)cc1OC	.	.	-2%	.	.	-1%
Cc1ccc(C2CC(c3cccs3)=NN2C(=O)c2ccc(Br)o2)cc1 (configuration not stated)	5%	0%	-12%	13%	-22%	13%
O=C(O)c1cccc(NC(=S)N/N=C/c2cccnc2)c1	?	?	11µM*	?	?	16%
COC(=O)c1ccc(-n2nnnc2SCC(=O)Nc2cc(OC)ccc2OC)cc1	4%	-3%	-2%	1%	-16%	-10%
COc1ccc(NC(=O)c2oc3ccccc3c2NC(=O)c2ccco2)cc1	-5%	-9%	13µM*	-2%	10µM*	-2%
CCOC(=O)c1cc2c(=O)n3ccccc3nc2n(C)c1=NC(=O)c1c(-c2ccccc2Cl)noc1C	.	.	2%	.	.	0%
CC(C)(C)C1=CC(=O)C(=O)C(C(C)(C)C)=C1	-17%	-5%	7.6µM*	-16%	?	-110%
O=C(c1cc2nc(-c3ccco3)cc(C(F)(F)F)n2n1)N1CCN(c2ccccc2)CC1	-7%	-21%	0%	0%	?	3%
CCOC(=O)c1c(NC(C)=O)c2c3c(sc2n1Cc1nc(-c2ccc(Cl)cc2)oc1C)CCCC3	.	.	-6%	.	.	5%
O=C(CCc1ccc(S(=O)(=O)N2CCOCC2)cc1)Nc1nc(COc2ccccc2)cs1	-25%	-15%	?	-12%	21µM*	-65%
CC(=O)n1cc(/C=C2/N=C(c3ccccc3)OC2=O)c2ccccc21	-1%	1%	5.4µM*	-2%	13%	-2%
COc1cccc(C(=O)Nc2cccc(OCC(=O)O)c2)c1	-3%	2%	24µM*	-4%	16%	14%
COc1cc(/C=N/Nc2nc3ccccc3o2)cc(OC)c1O	8%	15%	15µM*	1%	-4%	-6%
CC(=O)Nc1cccc(/C(C)=N/Nc2nc3ccccc3s2)c1	?	?	11µM*	2%	?	11µM*
CCOC(=O)c1cc(CC)sc1NC(=O)CC1Sc2ccc(C(F)(F)F)cc2NC1=O (configuration not stated)	0%	-2%	3%	-9%	19%	-20%
O=C(Nc1ccccn1)c1ccc2c(=O)n3c(nc2c1)CCCCC3	0.56µM*	?	4.8µM*	1µM*	?	.
COc1ccc(-c2nnc(Nc3nc4c(OC)cccc4s3)o2)c(OC)c1	2%	2%	9.5µM*	0%	-8%	-10%
SMILES	Rab9 promoter act	ELG1 genotoxic	FLuc modulator	NPC1 prom act	ELG1 DNA repair	SMN2 splice enh
CCC(C(=O)NCc1ccccc1Cl)n1c(=O)c2cccn2c2ccccc21 (configuration not stated)	.	.	-19%	.	.	.
O=C(c1ccc2ccccc2n1)N1CCN(Cc2c(F)cccc2Cl)CC1	-4%	-8%	-1%	0%	-10%	.
CCN(CC)CCNC(=O)c1cccc(NC(=O)C(=O)c2ccccc2NC(C)=O)c1	0%	-2%	-2%	-2%	?	3%
O=C(Nc1cccc(NC(=O)c2ccccc2Cl)c1)c1cccc(Br)c1	.	.	1%	.	.	-11%
COc1ccc(NC(=O)C2CCCO2)c(OC)c1 (configuration not stated)	17%	0%	-2%	-1%	5%	.
Cn1c(/C=C/c2cccc(Br)c2)nc2ccccc2c1=O	-5%[1.84 µM]	1%	15µM*	28%	12%	.
CC(=O)N(C)C1=C(O)c2ccccc2C(=O)C1=O	1%	2%	2%	-3%	-1%	0%
COc1ccccc1C(=O)Nc1ccc2c(c1)OCO2	2.5µM*	15µM*	13µM*	?	?	18%
O=C(c1cccc(S(=O)(=O)Nc2ccc(F)cc2)c1)N1CCOCC1	-4%	1%	2%	0%	24%	.
COc1cccc(C(=O)Nc2ccc3ccccc3c2)c1	0.79µM*	?	0.48µM*	3.2µM*	?	.
Cc1ccc(-c2cc(C(=O)N3CCN(c4ncccn4)CC3)c3cc(Br)ccc3n2)o1	-3%	-5%	4.8µM*	2%	?	-14%
CCN=C1S/C(=C\c2ccc(OC)c(OCC)c2)C(=O)N1CC	-6%	0%	4%	0%	1%	0%
O=C(/C=C/c1ccc([N+](=O)[O-])cc1)/C=C/c1ccco1	2%	0%	4.3µM*	-5%	?	.
COC(=O)[C@@H](NC(=O)O[C@@H]1C(=O)c2cc(OC)ccc2O[C@H]1c1ccc(OC)c(Br)c1)C(C)C	.	.	.	.	.	12%
Cc1cccc(C(=O)Nc2cccnc2Cl)c1	9%	16%	?	2%	?	.
O=S(=O)(c1cc(Cl)ccc1Cl)n1cccn1	3%	7%	1%	-6%	14%	.
O=S(=O)(c1ccccc1)N1CCC2(CC1)CN(Cc1ccccc1)C2	.	.	.	.	.	-1%
O=C(Nc1ccc(Br)cc1)c1cnccn1	3.5µM*	?	?	?	?	22%
CCOC(=O)/C(C#N)=C\c1cn(C)c2ccccc12	9%	-3%	-15%	-1%	5.8µM*	.
CC(=O)c1ccc(NC(=O)c2ccc3c(=O)n4c(nc3c2)CCCCC4)cc1	2%	-8%	-19%	-6%	?	.
